Measured values from ChEMBL document CHEMBL3988442, “University of Dundee, Small-Polar-MMV Screening Library” (2021).
For some assays here: Entries with a potency or affinity are not part of this list.

Tests used:
Design in all cases: scale not given: direction of the effect not stated beside the values
[1] = target: Protein translocase subunit SecA (Escherichia coli (strain K12)) (UniProt P10408); assay: Assay to Identify E. coli SecA ATPase Inhibitors; type: functional; conditions: 30 µM
[2] = target: T1, Ubiquitin-activating enzyme e1, putative (Leishmania donovani (strain BPK282A1)) (UniProt E9BSI1); assay: Leishmania donovani Ubiquitin Activating Enzyme (LdE1); type: functional; conditions: 30 µM
T1 sequence (whole entry): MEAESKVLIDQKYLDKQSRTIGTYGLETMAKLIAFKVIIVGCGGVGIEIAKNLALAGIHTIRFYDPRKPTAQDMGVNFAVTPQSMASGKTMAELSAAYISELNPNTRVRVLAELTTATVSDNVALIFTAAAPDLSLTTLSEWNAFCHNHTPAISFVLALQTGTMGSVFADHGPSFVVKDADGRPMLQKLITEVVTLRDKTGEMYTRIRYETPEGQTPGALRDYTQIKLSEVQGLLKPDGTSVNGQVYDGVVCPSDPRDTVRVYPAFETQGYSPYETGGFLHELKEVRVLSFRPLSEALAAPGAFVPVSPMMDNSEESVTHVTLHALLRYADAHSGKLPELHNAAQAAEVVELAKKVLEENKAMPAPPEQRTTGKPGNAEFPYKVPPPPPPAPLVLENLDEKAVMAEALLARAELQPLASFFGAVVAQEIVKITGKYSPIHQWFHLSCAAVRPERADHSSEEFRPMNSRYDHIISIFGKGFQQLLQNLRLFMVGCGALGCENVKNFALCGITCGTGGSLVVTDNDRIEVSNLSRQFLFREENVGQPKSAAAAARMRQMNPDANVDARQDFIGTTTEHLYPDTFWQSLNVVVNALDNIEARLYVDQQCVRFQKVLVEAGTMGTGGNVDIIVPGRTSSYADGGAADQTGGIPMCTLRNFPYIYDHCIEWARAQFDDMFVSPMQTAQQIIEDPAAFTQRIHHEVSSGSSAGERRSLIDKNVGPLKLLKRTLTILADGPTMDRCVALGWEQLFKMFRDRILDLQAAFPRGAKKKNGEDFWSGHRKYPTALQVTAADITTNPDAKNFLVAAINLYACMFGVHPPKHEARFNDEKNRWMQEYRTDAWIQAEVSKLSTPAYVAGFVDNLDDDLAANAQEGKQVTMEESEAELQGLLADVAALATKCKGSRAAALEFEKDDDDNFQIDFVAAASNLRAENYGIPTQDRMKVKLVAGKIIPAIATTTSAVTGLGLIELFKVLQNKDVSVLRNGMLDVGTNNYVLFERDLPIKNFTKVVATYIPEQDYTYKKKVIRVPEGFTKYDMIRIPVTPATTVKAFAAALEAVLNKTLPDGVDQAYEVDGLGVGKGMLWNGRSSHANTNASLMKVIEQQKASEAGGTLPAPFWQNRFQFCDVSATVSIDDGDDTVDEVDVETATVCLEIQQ

[3] = target: AMP-activated protein kinase, AMPK (Homo sapiens) (UniProt P54646+O43741+P54619+Q9UGJ0+Q9Y478+Q13131+Q9UGI9); assay: AMP-dependent Kinase enzyme assay. An in vitro enzyme assay that detects ADP turnover that is directly proportional to AMPK activity. This uses naive AMPK that is activated during the assay with MK-8722; type: functional; conditions: 30 µM
[4] = target: Sialic acid-binding Ig-like lectin 9 (Homo sapiens) (UniProt Q9Y336); assay: Hs-Siglec9 ALPHAscreen SOP 20170721; conditions: 10 µM
Sialic acid-binding Ig-like lectin 9 (Homo sapiens), sequence (Q9Y336 whole entry): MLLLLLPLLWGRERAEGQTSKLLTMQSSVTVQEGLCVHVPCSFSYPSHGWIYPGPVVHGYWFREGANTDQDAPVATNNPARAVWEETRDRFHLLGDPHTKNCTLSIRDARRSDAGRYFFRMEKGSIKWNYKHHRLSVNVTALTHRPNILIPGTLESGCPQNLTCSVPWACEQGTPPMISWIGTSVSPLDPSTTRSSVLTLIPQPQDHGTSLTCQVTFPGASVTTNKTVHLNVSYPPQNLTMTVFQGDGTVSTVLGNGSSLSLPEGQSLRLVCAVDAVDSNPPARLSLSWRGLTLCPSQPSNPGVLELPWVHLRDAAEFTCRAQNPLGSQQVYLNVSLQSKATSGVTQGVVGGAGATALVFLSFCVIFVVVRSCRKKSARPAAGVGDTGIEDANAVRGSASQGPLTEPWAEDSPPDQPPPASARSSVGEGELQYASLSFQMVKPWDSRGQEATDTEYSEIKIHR

Trypanosoma cruzi = assay: Trypanosoma cruzi phosphomannomutase and mannose-1-phosphate guanylyltransferase assay; type: functional; conditions: 10 µM
[5] = target: T2, Arginase-2, mitochondrial (Homo sapiens) (UniProt P78540); assay: in vitro enzyme assay to detect the production of urea directly proportional to the activity of Arginase II; type: functional; conditions: 33.3 µM; note: in the data most compounds retested in dose-response had high values
T2 sequence (whole entry): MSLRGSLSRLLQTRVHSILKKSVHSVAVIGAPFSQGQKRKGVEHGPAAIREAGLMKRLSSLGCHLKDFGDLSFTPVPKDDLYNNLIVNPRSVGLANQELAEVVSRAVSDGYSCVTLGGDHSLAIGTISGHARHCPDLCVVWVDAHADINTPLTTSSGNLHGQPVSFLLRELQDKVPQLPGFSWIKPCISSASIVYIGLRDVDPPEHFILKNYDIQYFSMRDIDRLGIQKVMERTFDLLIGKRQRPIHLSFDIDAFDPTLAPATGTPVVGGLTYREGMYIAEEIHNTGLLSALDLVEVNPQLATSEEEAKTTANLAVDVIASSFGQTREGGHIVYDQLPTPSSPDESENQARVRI

[6] = target: T3, Proteasome subunit beta (Trypanosoma cruzi) (UniProt O96673); assay: Trypanosoma cruzi proteasome chymotrypsin-like activity (TcProtChymo) assay.; note: in the data most compounds retested in dose-response had high values; type: functional; conditions: 9.37 µM
T3 sequence (whole entry): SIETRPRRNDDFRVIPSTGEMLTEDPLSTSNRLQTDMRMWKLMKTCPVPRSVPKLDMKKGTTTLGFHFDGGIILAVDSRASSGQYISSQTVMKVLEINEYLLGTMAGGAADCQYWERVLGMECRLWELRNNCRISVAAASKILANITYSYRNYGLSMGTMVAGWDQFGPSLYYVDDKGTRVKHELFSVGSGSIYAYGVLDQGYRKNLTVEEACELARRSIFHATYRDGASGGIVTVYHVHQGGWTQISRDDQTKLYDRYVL

Homo sapiens = organism: Homo sapiens; assay: To identify inhibition of the IFN signalling (Jak-Stat) pathway via expression of an eGFP reporter gene under the control of an IFN-stimulated response element (ISRE) containing MxA promoter.; type: functional; conditions: 30 µM
[7] = target: T4, Tyrosyl-tRNA synthetase, putative (Trypanosoma cruzi (strain CL Brener)) (UniProt Q4DSP6); assay: Trypanosoma cruzi tyrosyl tRNA synthetase (TcYRS) _High Tyrosine SOP; type: functional; conditions: 30 µM; note: in the data most compounds retested in dose-response had high values
T4 sequence (whole entry): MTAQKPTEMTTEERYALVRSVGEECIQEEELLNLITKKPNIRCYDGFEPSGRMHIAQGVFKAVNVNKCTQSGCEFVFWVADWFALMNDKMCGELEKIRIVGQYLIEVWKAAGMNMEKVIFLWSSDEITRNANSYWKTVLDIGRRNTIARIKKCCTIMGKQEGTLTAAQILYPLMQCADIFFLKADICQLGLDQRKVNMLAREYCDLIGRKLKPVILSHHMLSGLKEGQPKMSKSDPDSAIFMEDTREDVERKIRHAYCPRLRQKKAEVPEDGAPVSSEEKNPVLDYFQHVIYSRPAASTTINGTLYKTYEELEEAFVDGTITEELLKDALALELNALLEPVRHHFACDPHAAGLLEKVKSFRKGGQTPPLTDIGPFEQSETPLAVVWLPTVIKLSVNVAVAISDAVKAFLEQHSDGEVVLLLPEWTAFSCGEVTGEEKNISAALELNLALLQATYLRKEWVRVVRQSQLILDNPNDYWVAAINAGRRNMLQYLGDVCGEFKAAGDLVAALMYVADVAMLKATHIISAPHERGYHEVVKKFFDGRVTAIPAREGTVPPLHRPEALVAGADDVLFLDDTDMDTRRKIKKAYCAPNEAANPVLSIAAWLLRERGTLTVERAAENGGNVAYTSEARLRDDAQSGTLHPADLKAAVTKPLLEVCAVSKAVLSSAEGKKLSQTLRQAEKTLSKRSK

[8] = target: T4, Tyrosyl-tRNA synthetase, putative (Trypanosoma cruzi (strain CL Brener)); assay: Trypanosoma cruzi tyrosyl tRNA synthetase (TcYRS) SOP; type: functional; conditions: 30 µM
[9] = target: Chromo domain-containing protein 1 (Saccharomyces cerevisiae (strain ATCC 204508 / S288c) (Baker's yeast)) (UniProt P32657); assay: ScCHD-1 Enzyme Inhibition Assay; type: functional; conditions: 30 µM; note: in the data most compounds retested in dose-response had high values
Chromo domain-containing protein 1 (Saccharomyces cerevisiae (strain ATCC 204508 / S288c) (Baker's yeast)), sequence (P32657 whole entry, the tested form may be a part): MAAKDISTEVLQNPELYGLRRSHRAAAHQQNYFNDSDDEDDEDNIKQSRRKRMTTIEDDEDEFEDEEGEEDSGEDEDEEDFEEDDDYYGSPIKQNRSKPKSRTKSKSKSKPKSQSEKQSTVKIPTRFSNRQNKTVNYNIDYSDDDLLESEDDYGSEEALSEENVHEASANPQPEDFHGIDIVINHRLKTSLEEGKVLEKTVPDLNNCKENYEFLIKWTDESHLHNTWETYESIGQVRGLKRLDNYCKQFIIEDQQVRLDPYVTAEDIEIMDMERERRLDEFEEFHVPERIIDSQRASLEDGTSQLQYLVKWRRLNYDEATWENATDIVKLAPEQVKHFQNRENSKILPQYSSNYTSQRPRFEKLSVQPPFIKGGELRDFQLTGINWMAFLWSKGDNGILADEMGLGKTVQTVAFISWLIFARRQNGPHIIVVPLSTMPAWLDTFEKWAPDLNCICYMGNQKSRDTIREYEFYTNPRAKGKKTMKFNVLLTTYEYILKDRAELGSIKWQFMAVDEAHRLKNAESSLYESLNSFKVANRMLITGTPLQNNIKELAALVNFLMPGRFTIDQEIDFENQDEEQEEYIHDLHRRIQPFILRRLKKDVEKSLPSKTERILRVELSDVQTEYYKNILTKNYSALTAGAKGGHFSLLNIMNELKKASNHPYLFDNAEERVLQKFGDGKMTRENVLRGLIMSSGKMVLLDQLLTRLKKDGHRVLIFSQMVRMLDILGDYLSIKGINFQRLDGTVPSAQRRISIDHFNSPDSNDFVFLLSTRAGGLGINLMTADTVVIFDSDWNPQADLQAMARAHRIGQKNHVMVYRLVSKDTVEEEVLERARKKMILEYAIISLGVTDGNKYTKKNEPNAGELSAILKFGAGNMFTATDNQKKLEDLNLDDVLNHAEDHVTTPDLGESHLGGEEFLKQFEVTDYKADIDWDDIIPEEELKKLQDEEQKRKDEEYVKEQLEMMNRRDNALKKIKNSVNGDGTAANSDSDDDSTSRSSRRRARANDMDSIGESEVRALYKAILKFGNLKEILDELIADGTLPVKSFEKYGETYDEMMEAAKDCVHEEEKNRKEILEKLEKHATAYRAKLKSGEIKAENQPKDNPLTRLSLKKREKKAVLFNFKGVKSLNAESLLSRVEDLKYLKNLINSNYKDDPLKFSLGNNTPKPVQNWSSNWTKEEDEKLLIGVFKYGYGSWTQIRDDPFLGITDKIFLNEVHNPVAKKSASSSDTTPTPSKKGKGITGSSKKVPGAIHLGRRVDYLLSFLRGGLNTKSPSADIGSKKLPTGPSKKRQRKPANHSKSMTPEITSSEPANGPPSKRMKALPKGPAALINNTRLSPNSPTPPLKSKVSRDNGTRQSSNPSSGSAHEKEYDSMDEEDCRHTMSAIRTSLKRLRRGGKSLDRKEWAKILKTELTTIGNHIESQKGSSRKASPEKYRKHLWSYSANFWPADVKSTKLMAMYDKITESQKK

Protein translocase subunit SecA (Escherichia coli (strain K12)), sequence (P10408 whole entry): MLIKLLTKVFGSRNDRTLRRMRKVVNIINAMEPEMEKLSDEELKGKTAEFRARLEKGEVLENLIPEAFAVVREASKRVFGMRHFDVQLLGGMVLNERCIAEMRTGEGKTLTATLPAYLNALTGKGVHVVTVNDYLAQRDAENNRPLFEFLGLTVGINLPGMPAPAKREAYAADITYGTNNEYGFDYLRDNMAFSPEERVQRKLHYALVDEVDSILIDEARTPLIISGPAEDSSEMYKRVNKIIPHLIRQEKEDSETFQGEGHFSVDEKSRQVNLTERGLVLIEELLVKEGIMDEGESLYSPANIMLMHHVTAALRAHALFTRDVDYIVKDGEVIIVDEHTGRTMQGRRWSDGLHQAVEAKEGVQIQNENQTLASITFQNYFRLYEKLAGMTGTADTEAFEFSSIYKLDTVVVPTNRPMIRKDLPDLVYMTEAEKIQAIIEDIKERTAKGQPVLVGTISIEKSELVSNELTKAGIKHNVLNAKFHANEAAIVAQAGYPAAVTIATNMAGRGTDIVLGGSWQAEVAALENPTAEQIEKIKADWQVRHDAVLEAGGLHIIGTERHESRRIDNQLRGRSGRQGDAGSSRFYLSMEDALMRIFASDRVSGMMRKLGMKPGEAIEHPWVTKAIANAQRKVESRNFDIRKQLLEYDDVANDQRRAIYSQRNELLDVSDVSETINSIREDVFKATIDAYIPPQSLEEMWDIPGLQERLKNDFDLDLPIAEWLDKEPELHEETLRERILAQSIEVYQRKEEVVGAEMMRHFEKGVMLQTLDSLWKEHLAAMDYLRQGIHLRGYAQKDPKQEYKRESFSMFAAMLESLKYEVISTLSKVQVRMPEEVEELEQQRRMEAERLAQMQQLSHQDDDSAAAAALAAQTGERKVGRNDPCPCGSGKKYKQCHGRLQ

| Structure (SMILES) | Percent Effect [1] [%] | Percent Effect [2] [%] | Percent Effect [3] [%] | Percent Effect [4] [%] | Percent Effect (Trypanosoma cruzi) [%] | Percent Effect [5] [%] | Percent Effect [6] [%] | Percent Effect (Homo sapiens) [%] | Percent Effect [7] [%] | Percent Effect [8] [%] | Percent Effect [9] [%] |
| --- | --- | --- | --- | --- | --- | --- | --- | --- | --- | --- | --- |
| CN(Cc1cc2c(cc1OC(F)F)OCO2)Cc1nccn1C | -4.78 | 2.7 | -4.36 | 4 | 1.27 | -0.744 | 5.58 | 0.0596 | 3.23 | 6.17 | -1.72 |
| CN(C)C(=O)c1nc2c(s1)CCN(C(=O)c1ccc(Cl)cc1)CC2 | -2.69 | 18.7 | -9.31 | -1.54 | 2.7 | -29.6 | 10.4 | -8.27 | 9.38 | 30 | -12.2 |
| CC(C)c1cc(NCC(C)N2CCCC2)n2nccc2n1 (configuration not stated) | 1.2 | 8.11 | 1.17 | 6.08 | -2.51 | -1.43 | 20.5 | 6.7 | 12.2 | 17.1 | -5.28 |
| CC(C)Nc1ccc2nc(C3CCN(C(C)C)CC3)nn2c1 | -0.345 | 8.11 | -95.9 | -2.89 | 3.91 | 26.2 | 8.54 | 7.24 | 10.9 | 8.54 | -1.81 |
| CNC(=O)C1Cn2ccnc2C2(CCN(Cc3cccnc3)CC2)O1 (configuration not stated) | -4.76 | 10.8 | 2.08 | 2.7 | -0.684 | -0.319 | 23.4 | -1.62 | 9.73 | 25.6 | -0.425 |
| CN(C)C(=O)COC[C@]12COC[C@H]1CN(Cc1ccoc1)C2 | -2.44 | 2.7 | -3.89 | 10.2 | 5.77 | 7.69 | 2.49 | 5.51 | 4.3 | 1.24 | -5.77 |
| CN(CCC#N)C(=O)CN1CCCC1c1ccsc1 (configuration not stated) | -7.51 | 0 | -7.58 | 1.78 | -3.62 | 0.924 | -1.26 | 11.9 | -2.97 | -1.22 | 7.91 |
| CC(=O)N1CCN(C(=O)CN2CCc3c(ncn3C3CC3)C2)CC1 | -0.513 | 19 | -1.56 | -4.08 | 1.33 | 5.38 | 17.5 | 11.7 | 1.04 | 5.06 | -19.7 |
| CN1CCc2onc(CNc3ncccn3)c2C1 | -7.63 | 2.67 | 0.141 | -6.27 | -7.53 | -53.9 | 3.25 | 3.62 | 0 | 5 | -6.01 |
| O=C(c1cscn1)N1CCC2(CCN(Cc3nccs3)C2)CC1 | -1.95 | 2.7 | 2.22 | 3.97 | 0.293 | -6.05 | 16.4 | -17.2 | 1.08 | 5.13 | 5.03 |
| COc1c(C2CCCN2C(=O)c2ccnc(N(C)C)c2)c(C)nn1C (configuration not stated) | -4.71 | 5.2 | 4.01 | 13.2 | -4.21 | 2.74 | 5.58 | 14 | 4.76 | 7.06 | -20 |
| COCc1nc(N(C)C)ncc1C(=O)NC(C)C | -5.73 | -1.33 | 4.52 | -0.683 | -3.54 | -2.99 | 4.07 | -5.53 | 2.12 | -2.56 | -0.879 |
| CSc1ccc(C(CN)N2CCc3sccc3C2)cc1 (configuration not stated) | 0.534 | -15.8 | -4.11 | -9.22 | 3.6 | -5.92 | 6.42 | 39.7 | 17 | 28.6 | 1.73 |
| CC(NC(=O)NCc1ccc(Cl)s1)c1ccccn1 (configuration not stated) | -1.22 | 11.4 | 6.06 | 1.35 | -3.38 | 2.37 | 5.49 | 12.4 | 3.12 | 15.2 | -12.8 |
| CCc1nc(C)c([C@H]2CN(C)C[C@@H]2C(=O)NCCc2cnccn2)[nH]1 | -4.56 | 8.11 | 3.09 | 6.61 | 1.54 | 2.86 | 6.72 | 3.41 | 10.1 | 17.1 | -3.65 |
| Cc1cc(NC(=O)NCC(C)O)n(C)n1 (configuration not stated) | -5.54 | 10.5 | -8.37 | 7.06 | 5.64 | 0 | 12.2 | -5.12 | 2.45 | 12.2 | -14.2 |
| O=C1CCSCC(C(=O)N2CCOCC2)N1 (configuration not stated) | -5.1 | 2.74 | -1.73 | -8.51 | -2.74 | -0.455 | 5.5 | 16 | 2.15 | 7.5 | 0.585 |
| COc1cccc2c1ccn2CCC(=O)NCCCC(=O)O | -1.03 | 20 | 1.22 | -4.11 | -4.32 | -2.99 | 13.5 | -6.02 | 5.29 | 5.13 | -9.24 |
| O=C(NCCCn1ccnc1)N1CCCC1c1ccncc1 (configuration not stated) | -1.66 | -2.67 | -1.97 | -2.62 | -5.36 | 1.56 | -1.57 | -1.17 | -0.546 | 1.24 | 5.86 |
| CN(C)Cc1cc(=O)n2c(n1)CN(C(=O)Cc1ccsc1)CCC2 | 0.204 | 2.6 | 0.0483 | -0.795 | 0.492 | 1.38 | 6.49 | -22.4 | 1.07 | 1.24 | -2.76 |
| CN(Cc1cnn(C)c1)C(=O)NC1CCC(O)CC1 (configuration not stated) | -2.67 | 4.17 | -6.32 | 15.8 | 2.82 | 9.71 | 13 | -3.51 | 0 | 2.56 | -2.95 |
| CS(=O)(=O)NCCNC(=O)C1(c2cccc(Cl)c2)CC1 | -0.857 | 9.72 | -4.76 | 1.31 | 1.07 | 20.8 | 10.9 | -17.9 | 3.16 | 7.69 | -4.91 |
